Activity calls are given as the source filed them. How the calls were made is not given here.

The IC50 is the concentration that gives 50% inhibition.

A short description of this assay: PLAP enzyme activity inhibition – biochemical, colorimetric, counter-screen, dose response (AID 779). Particulars: colorimetric OD read-out.
For `COc1ccc(C(=O)CN2CCOCC2)cc1F`, the IC50 is > 50 µM (inactive). `CC(=O)OC1(c2ccc(C)cc2)CN2CCC1c1ccccc12` (stereo not given): the IC50 was > 50 µM (inactive). As for `CCCCOP(=O)(OCCCC)/C(C#N)=C(/C)O`, the figure is > 50 µM (inactive); as for `CN1/C(=C\C=C\C2=[N+](C)c3ccc4ccccc4c3C2(C)C)C(C)(C)c2ccccc21`, > 50 µM (inactive); as for `Cc1cc(C=C2C(=O)N(C)C(=S)N(C)C2=O)c(C)n1C1CCCCC1`, > 50 µM (inactive).
